The panel holds about 79,000 compounds, 15% with a hit somewhere; the sample as a whole holds those more often. Values without a mark were called inactive. Calls of active or inactive are those of the source. No stated cut-off is given here; in the data, active means growth inhibition above about 70%; inactive means the rest.

The first test is described as follows: NCI Yeast Anticancer Drug Screen. Data for the mlh1 strain (AID 171).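 Further: 0% = growth of vehicle-treated control cultures of the same strain.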 As to conditions: S. cerevisiae mlh1 strain growth inhibition; at 33.0 µM; hits give high values. An outline of the steps:
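Measured: yeast growth. Reference: vehicle-treated controls. Organism: strain with a defined alteration affecting DNA damage repair or cell cycle control, treated with compound.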
For the compound `Cc1ccc2nc(N/N=C/c3ccc(C)s3)cc(C)c2c1`, the growth inhibition is 99% (active).

With `COc1cc(NCCCCCNC(C)C)c2ncccc2c1Cl`, the growth inhibition was 7%.

Consider `COc1ccc2cc(CN3CCC(C4CCN(Cc5ccc6cc(OC)ccc6c5)CC4)CC3)ccc2c1`, for which the growth inhibition is -26%.

As for `CC(=O)O/N=C/c1c2ccccc2cc2ccccc12`, the growth inhibition is 17%.

For `CC1(C)CC(=O)C(C(CC(c2ccccc2)c2cc3c(cc2O)OCO3)C2=C(O)CC(C)(C)CC2=O)=C(O)C1` (centres undefined), the growth inhibition was 82% (active).

With `CCCCCCC(CCl)c1sc(-c2csc(CCNC(=O)OC(C)(C)C)n2)nc1C(=O)OC` (centres undefined), the growth inhibition was -1%.

With `CCOC(=O)C1=C(C)NC(C)=C(C(=O)OCC)C1c1cccc([N+](=O)[O-])c1`, the growth inhibition was 51%.

Turning to `Cc1ccc2c(/C=C/c3ccc(N(C)C)cc3)ccnc2c1C`, the growth inhibition is 54%.

Regarding `O=C1C(Br)=CC(Br)(Br)C=C1Br`, the growth inhibition was 96% (active).

The same test, now with this note: S. cerevisiae mlh1 strain growth inhibition; at 100.0 µM; hits give high values.
For the compound `CNC(=O)OCc1c(COC(=O)NC)c(C)n(-c2ccc(Cl)c(Cl)c2)c1C`, the growth inhibition was 97% (active).

In the case of `COc1ccc2nc(N/N=C/c3sccc3C)cc(C)c2c1`, the growth inhibition was 92% (active).

For the compound `O=C(O)/C=C\C(=O)NNc1ccc(Br)cc1`, the growth inhibition was 99% (active).

Regarding `COc1ccc2nc3cccc([N+](=O)[O-])c3c(NCCCO)c2c1`, the growth inhibition was 97% (active).

In the case of `CCN(CC)CCSc1c2ccccc2nc2cc(NCC(=O)Nc3ccccc3-c3ccccc3NC(=O)CNc3ccc4c(SCCN(CC)CC)c5ccccc5nc4c3)ccc12`, the growth inhibition was 96% (active).

For the compound `Cc1ccc(N(C=O)c2c([N+](=O)[O-])cc([N+](=O)[O-])c3c2=[N+]([O-])CN=3)cc1`, the growth inhibition was 98% (active).

On to `COc1ccc(C(=O)OCCc2ccccc2)cc1`, for which the growth inhibition is 9%.

`COc1ccc(C(=O)NCCN(C)C)c2nc3ccccc3cc12`: the growth inhibition is 75% (active).

`NCC(O)CSCc1ccc(Cl)cc1` (centres undefined): the growth inhibition is 22%.

With `O=c1[nH]c(=O)n(CCCO)cc1F`, the growth inhibition is -19%.

For `COc1ccc(/C(=N/O)c2ccccc2C2=Nc3ccccc3C(NCc3ccccc3)O2)cc1C` (centres undefined), the growth inhibition was 96% (active).

As to `CCCC(=O)OC(OC(=O)CCC)c1ccc([N+](=O)[O-])o1`, the growth inhibition was 20%.

Consider `O=C(/C(=C/c1ccccc1)CBr)c1ccccc1`, for which the growth inhibition is 99% (active).

For `O=C(Cc1ccccc1F)NC1=C(Cl)C(=O)c2ccccc2C1=O`, the growth inhibition was 14%.

With `Cc1cccc(N2CCN(C(=O)/C(=C/c3ccccc3)NC(=O)c3ccccc3)CC2)c1`, the growth inhibition was 48%.

`c1cc(Nc2ccc3c(c2)OCO3)c2cc(C3CCCCC3)ccc2n1`: the growth inhibition is 82% (active).

For the compound `Cc1ccc2nc(N/N=C/c3ccc(C)s3)cc(C)c2c1`, the growth inhibition was 99% (active).

In the case of `COc1cc(NCCCCCNC(C)C)c2ncccc2c1Cl`, the growth inhibition was 15%.

Turning to `COc1ccc2cc(CN3CCC(C4CCN(Cc5ccc6cc(OC)ccc6c5)CC4)CC3)ccc2c1`, the growth inhibition was 97% (active).

Turning to `CC(=O)O/N=C/c1c2ccccc2cc2ccccc12`, the growth inhibition was 52%.

Regarding `CC1(C)CC(=O)C(C(CC(c2ccccc2)c2cc3c(cc2O)OCO3)C2=C(O)CC(C)(C)CC2=O)=C(O)C1` (centres undefined), the growth inhibition is 87% (active).

Turning to `CCCCCCC(CCl)c1sc(-c2csc(CCNC(=O)OC(C)(C)C)n2)nc1C(=O)OC` (centres undefined), the growth inhibition is 97% (active).

In the case of `CCOC(=O)C1=C(C)NC(C)=C(C(=O)OCC)C1c1cccc([N+](=O)[O-])c1`, the growth inhibition was 86% (active).

With `Cc1ccc2c(/C=C/c3ccc(N(C)C)cc3)ccnc2c1C`, the growth inhibition is 87% (active).

Take `O=C1C(Br)=CC(Br)(Br)C=C1Br`: the growth inhibition is 98% (active).
